Results taken from PubChem BioAssay (NCI).
Compounds without any hit were thinned out: in the full panel of roughly 83,000, 20% have a hit.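 How to read the values: 0–100, growth inhibition (40 = 60% inhibited); 0, no net growth; -100 to 0, cell death (-40 = 40% of starting cells died; -100 = all dead).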 Activity calls are given as the source filed them. Rule for the calls: active = growth percent below 10; inactive = the rest.

Key:
Test in all cases: NCI-60 one-dose screen, 48 h (100 = growth as untreated, 0 = no growth, -100 = all killed)
Details in all cases: 10 µM unless noted
DU-145 prostate = tested on: DU-145 prostate
K-562 leukemia = tested on: K-562 leukemia
MALME-3M melanoma = tested on: MALME-3M melanoma
MDA-MB-231 breast = tested on: MDA-MB-231 breast
RXF 393 renal = tested on: RXF 393 renal
SF-268 CNS = tested on: SF-268 CNS
SF-295 CNS = tested on: SF-295 CNS
SF-539 CNS = tested on: SF-539 CNS
UACC-257 melanoma = tested on: UACC-257 melanoma
M14 melanoma = tested on: M14 melanoma

Measured: growth

O=C1/C(=C/c2cn(-c3ccccc3)nc2-c2ccccc2)SC(=S)N1C1CCCCC1
inactive: DU-145 prostate 106% | K-562 leukemia 101% | MALME-3M melanoma 92.3% | MDA-MB-231 breast 89.8% | RXF 393 renal 106% | SF-268 CNS 102% | SF-295 CNS 104% | SF-539 CNS 99.4% | UACC-257 melanoma 102% | M14 melanoma 99.1%

O=C(Nc1ccc(Oc2cccc(F)c2)c(Cl)c1)c1cccnc1
active: SF-539 CNS 4.06%
inactive: DU-145 prostate 21.8% | K-562 leukemia 16.2% | MALME-3M melanoma 47.2% | MDA-MB-231 breast 60.2% | RXF 393 renal 13.5% | SF-268 CNS 53.7% | SF-295 CNS 40.1% | UACC-257 melanoma 56.1% | M14 melanoma 15.9%

Nc1ncnc2c1c(-c1cccc(Cl)c1)nn2CC(=O)N1CCOCC1
inactive: DU-145 prostate 111% | K-562 leukemia 105% | MALME-3M melanoma 110% | MDA-MB-231 breast 104% | RXF 393 renal 99% | SF-268 CNS 98.4% | SF-295 CNS 98.6% | SF-539 CNS 96.2% | UACC-257 melanoma 103% | M14 melanoma 104%

O=C1/C=C/[C@@H](O)[C@@H]2C[C@@H](O)C[C@H]2/C=C/CCC[C@H](CCc2ccccc2)O1
active: MALME-3M melanoma -14.2% | MDA-MB-231 breast -65.1% | RXF 393 renal -4.18% | SF-295 CNS 1.38% | M14 melanoma 7.17%
inactive: DU-145 prostate 14.1% | K-562 leukemia 17.7% | SF-268 CNS 16.6% | SF-539 CNS 26.3% | UACC-257 melanoma 25.4%

O=C1NC(=C(Cl)Cl)/C(=N\S(=O)(=O)NCc2ccccc2)N1
inactive: DU-145 prostate 105% | K-562 leukemia 81.4% | MALME-3M melanoma 104% | MDA-MB-231 breast 115% | RXF 393 renal 113% | SF-268 CNS 102% | SF-295 CNS 114% | SF-539 CNS 93.7% | UACC-257 melanoma 85.6% | M14 melanoma 94.3%

N#Cc1c(-c2ccccc2)cc(-c2ccc(Nc3nc(Nc4ccc(Cl)cc4)nc(Nc4ccc(Cl)cc4)n3)cc2)nc1N
inactive: DU-145 prostate 34% | K-562 leukemia 32.6% | SF-268 CNS 51.9% | SF-295 CNS 75.5%
active: MALME-3M melanoma -68.1% | MDA-MB-231 breast -31.2% | RXF 393 renal -44.5% | SF-539 CNS -53.9% | UACC-257 melanoma -12.1% | M14 melanoma 2%

COc1ccc(-c2nn(-c3cccc(Cl)c3)cc2-c2cc(-c3ccc(Br)cc3)nc(N)n2)cc1
inactive: DU-145 prostate 107% | K-562 leukemia 94.2% | MALME-3M melanoma 102% | MDA-MB-231 breast 81.9% | RXF 393 renal 111% | SF-268 CNS 101% | SF-295 CNS 99.1% | SF-539 CNS 103% | UACC-257 melanoma 104% | M14 melanoma 92.8%

NC(=O)c1cc(I)ccc1NC(=O)/C=C/c1ccccc1
inactive: MALME-3M melanoma 42.7% | MDA-MB-231 breast 31.6% | RXF 393 renal 19.3% | SF-268 CNS 29.9% | UACC-257 melanoma 69.7% | M14 melanoma 19.2%
active: DU-145 prostate -7.97% | K-562 leukemia 1.5% | SF-295 CNS -18.4% | SF-539 CNS -22%

CC(=O)O[C@@H]1C[C@]2(C(C)C)O[C@@]1(C)[C@@H]1CCC(C)=C1[C@@H]2OC(=O)/C=C/c1ccccc1
inactive: DU-145 prostate 101% | K-562 leukemia 81.7% | MALME-3M melanoma 86.4% | MDA-MB-231 breast 84.1% | RXF 393 renal 30.8% | SF-268 CNS 80.8% | SF-295 CNS 92.1% | SF-539 CNS 101% | UACC-257 melanoma 90.5% | M14 melanoma 93.6%

CC(=O)Oc1ccc(/C(=C(\C)c2ccc(Cl)cc2)c2ccc(OCCN3CCCCC3)cc2)cc1
active: K-562 leukemia -47% | MALME-3M melanoma -6.44% | SF-295 CNS 9.07% | UACC-257 melanoma -34.9% | M14 melanoma -35.1%
inactive: DU-145 prostate 61.9% | MDA-MB-231 breast 50.8% | RXF 393 renal 29.3% | SF-268 CNS 58.6% | SF-539 CNS 28.2%

O=C1NC(=O)C(Cc2ccc(OCc3ccc(-c4ccc(Cl)cc4Cl)cc3)cc2)S1 (stereo not given)
inactive: DU-145 prostate 78.9% | K-562 leukemia 23.5% | MALME-3M melanoma 49.9% | MDA-MB-231 breast 71% | RXF 393 renal 76.1% | SF-268 CNS 51.8% | SF-295 CNS 45% | SF-539 CNS 56.2% | UACC-257 melanoma 55.7% | M14 melanoma 47.5%

O=C(Nc1cccc(-c2ccc(Cl)c(C(F)(F)F)c2)c1)C1CCN(Cc2cccc3cccnc23)CC1
active: K-562 leukemia -6.99% | MALME-3M melanoma -75.6% | MDA-MB-231 breast -24.1% | RXF 393 renal 8.93% | SF-295 CNS -43.9% | SF-539 CNS -88.7% | M14 melanoma -68.5%
inactive: DU-145 prostate 10.8% | SF-268 CNS 40.1% | UACC-257 melanoma 19.8%

O=C(O)CCN1C(=O)/C(=C/C(Cl)=C/c2ccccc2)SC1=S
active: RXF 393 renal -10.2%
inactive: DU-145 prostate 22.2% | K-562 leukemia 14.5% | MALME-3M melanoma 36.1% | MDA-MB-231 breast 49.9% | SF-268 CNS 26.5% | SF-295 CNS 51.5% | SF-539 CNS 10.2% | UACC-257 melanoma 33.3% | M14 melanoma 10.3%

CCOC(=O)C1=C(c2ccccc2)N=C2SC=C(c3ccc(Cl)cc3)N2C1c1ccc(Cl)cc1 (stereo not given)
inactive: DU-145 prostate 87.7% | K-562 leukemia 73.8% | MALME-3M melanoma 87.2% | MDA-MB-231 breast 74.2% | RXF 393 renal 72% | SF-268 CNS 78.8% | SF-295 CNS 88.9% | SF-539 CNS 92.8% | UACC-257 melanoma 64.9% | M14 melanoma 82.8%

COc1cc2cc(NCc3cccc(Cl)c3)nc(C)c2cc1OC
inactive: DU-145 prostate 62.8% | MALME-3M melanoma 80.6% | MDA-MB-231 breast 41.6% | RXF 393 renal 40.3% | SF-268 CNS 41.3% | SF-295 CNS 26.1% | UACC-257 melanoma 69.8% | M14 melanoma 29.4%
active: K-562 leukemia 8.28% | SF-539 CNS 5.02%

O=S(=O)(NCCCNc1nccc(-c2c(-c3ccc(F)c(O)c3)nc3occn23)n1)c1ccc(Cl)cc1
inactive: DU-145 prostate 73.5% | K-562 leukemia 45.8% | MDA-MB-231 breast 40.4% | RXF 393 renal 30.8% | SF-268 CNS 66.5% | SF-295 CNS 103% | SF-539 CNS 87.5% | UACC-257 melanoma 33.8% | M14 melanoma 19.6%
active: MALME-3M melanoma 5.66%

CN(/C(N)=N/N=C/c1c2ccccc2cc2ccccc12)C1CCCCC1
inactive: DU-145 prostate 57.6% | K-562 leukemia 12.9% | MALME-3M melanoma 39.8% | MDA-MB-231 breast 59.9% | RXF 393 renal 48.1% | SF-268 CNS 72.4% | SF-295 CNS 45.7% | SF-539 CNS 73.9% | UACC-257 melanoma 64.3% | M14 melanoma 37.7%

CC(=O)c1c(C)nc(SCC(=O)Nc2cccc(O)c2)n1-c1ccc(Cl)cc1
inactive: DU-145 prostate 103% | K-562 leukemia 105% | MALME-3M melanoma 90.8% | MDA-MB-231 breast 82.1% | RXF 393 renal 92% | SF-268 CNS 96.2% | SF-295 CNS 97.4% | SF-539 CNS 105% | UACC-257 melanoma 101% | M14 melanoma 94.4%

COc1cc(NS(=O)(=O)c2ccc(-c3cnc(C4CC4)o3)cc2)ccc1F
active: SF-539 CNS 1.5%
inactive: DU-145 prostate 23% | K-562 leukemia 12.2% | MALME-3M melanoma 55.8% | MDA-MB-231 breast 24.2% | RXF 393 renal 12.4% | SF-268 CNS 55.7% | SF-295 CNS 15.6% | UACC-257 melanoma 69% | M14 melanoma 19%

O=C1C(=O)N(Cc2ccc(-c3ccccc3)cc2)c2ccc(OC(F)(F)F)cc21
active: SF-539 CNS -8.58%
inactive: DU-145 prostate 36.4% | K-562 leukemia 16.1% | MALME-3M melanoma 62.2% | MDA-MB-231 breast 44.9% | RXF 393 renal 76.9% | SF-268 CNS 49.5% | SF-295 CNS 41.4% | UACC-257 melanoma 72.7% | M14 melanoma 44.8%

CCCCC1=C(P(=O)(O)O)N[C@H](C(=O)O)CS1
inactive: DU-145 prostate 104% | K-562 leukemia 93.1% | MALME-3M melanoma 96.3% | MDA-MB-231 breast 90.6% | RXF 393 renal 93.5% | SF-268 CNS 98.6% | SF-295 CNS 85.9% | SF-539 CNS 93.1% | UACC-257 melanoma 86.6% | M14 melanoma 92.7%

c1ccc(Cn2cc3c(c2)-c2oncc2CC3)cc1
active: MDA-MB-231 breast 8.74% | RXF 393 renal 0.371% | SF-539 CNS -9.18%
inactive: DU-145 prostate 19.6% | K-562 leukemia 13.9% | MALME-3M melanoma 86% | SF-268 CNS 37.2% | SF-295 CNS 20.3% | UACC-257 melanoma 82.8% | M14 melanoma 19.9%

CNC(=O)c1ccccc1Oc1nc(Nc2cc(OC)c(OC)c(OC)c2)ncc1Br
inactive: DU-145 prostate 58.1% | K-562 leukemia 77.2% | MALME-3M melanoma 82.3% | MDA-MB-231 breast 75.4% | RXF 393 renal 40.3% | SF-268 CNS 59.3% | SF-295 CNS 53% | SF-539 CNS 71.1% | UACC-257 melanoma 77% | M14 melanoma 47.7%

N#Cc1c(-c2ccc(Cl)cc2)c(C#N)c2c(C#N)c(N)nn2c1N
inactive: DU-145 prostate 84% | K-562 leukemia 89.3% | MALME-3M melanoma 106% | MDA-MB-231 breast 71.3% | RXF 393 renal 79.7% | SF-268 CNS 83.7% | SF-295 CNS 83.3% | SF-539 CNS 78% | UACC-257 melanoma 89.2% | M14 melanoma 103%

CCOC(=O)c1cc2c(n1Cc1cc(OC)c(OC)c(OC)c1)-c1nc(N)sc1CCC2
inactive: DU-145 prostate 79.1% | K-562 leukemia 24.6% | MALME-3M melanoma 69.5% | MDA-MB-231 breast 51.6% | RXF 393 renal 54.9% | SF-268 CNS 70.5% | SF-295 CNS 26% | SF-539 CNS 62.5% | UACC-257 melanoma 43.9% | M14 melanoma 25.6%
